Test results: PubChem BioAssay (Tox21)
Inconclusive results are not listed. Calls of active or inactive are those of the source. Unless noted, calls follow the shape of the dose curve; as a rule, active = well fitted curve in the direction sought with a large enough effect in the repeat runs; inconclusive = weak or mixed curves; inactive = no such curve, though single readings can be large; an effect the other way counts as inactive or inconclusive.

Columns and labels:
[1] = qHTS RealTime-Glo MT Cell Viability Assay in HEK293 cells - 0 hour (AID 1224880); settings: RealTime-Glo luminescence; series mostly up to 76.8 µM; also: top concentration of the series differs between compounds; nearly all actives have a fitted effect of over 45% in size
In short: (§1)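 qHTS format; HEK293 cells with NanoLuc/prosubstrate reagent, 37 C/5% CO2 for 5 h pre-dosing; compounds 23 nL in DMSO; luminescence at each time point reflects viable cells.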

[2] = A CellTox Green Cytotoxicity Assay to monitor cytotoxicity in HepG2 cells - 0 hour (AID 1224882); settings: CellTox Green fluorescence; series mostly up to 76.8 µM; also: nearly all actives have a fitted effect of over 35% in size
In short: (§2)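 Continuous culture of HepG2 cells with a membrane-impermeant DNA dye; rising fluorescence marks dead cells. Compound exposure lasted up to 40 h at 37 C, with reads every 8 h from 0 h.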

[3] = A CellTox Green Cytotoxicity Assay to monitor cytotoxicity in HepG2 cells - 32 hour (AID 1224883); settings: CellTox Green fluorescence; series mostly up to 76.8 µM; also: nearly all actives have a fitted effect of over 50% in size
In short: as §2

[4] = qHTS RealTime-Glo MT Cell Viability Assay in HepG2 cells - 16 hour (AID 1224885); settings: RealTime-Glo luminescence; series mostly up to 76.8 µM; also: nearly all actives have a fitted effect of over 50% in size
In short: (§3)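 HepG2 suspension premixed with RealTime-Glo reagents is plated at 600 cells per well and left 5 h at 37 C/5% CO2. Compounds in DMSO then go in, and bioluminescence reflecting viable cell number is recorded over 40 h.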

[5] = qHTS RealTime-Glo MT Cell Viability Assay in HEK293 cells - 24 hour (AID 1224886); settings: RealTime-Glo luminescence; series mostly up to 76.8 µM; also: top concentration of the series differs between compounds; nearly all actives have a fitted effect of over 50% in size
In short: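 Reads taken at 0, 8, 16, 24, 32 and 40 h from the same wells. HEK293 cells (600/well) carried RealTime-Glo reagents from seeding, with compound added after a 5 h settle at 37 C.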

[6] = A CellTox Green Cytotoxicity Assay to monitor cytotoxicity in HepG2 cells - 8 hour (AID 1224890); settings: CellTox Green fluorescence; series mostly up to 76.8 µM; also: nearly all actives have a fitted effect of over 45% in size
In short: as §2

[7] = qHTS assay to identify small molecule antagonists of the estrogen receptor alpha (ER-alpha) signaling pathway using the BG1 cell line in the presence of 0.1 nM 17-beta-estradiol - cell viability counter screen (AID 1259241); settings: VM7Luc4E2 (BG1) viability, CellTiter-Fluor protease, 22 h, 0.1 nM estradiol agonist added; series mostly up to 92.4 µM; also: nearly all actives have a fitted effect of over 40% in size
In short: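 In this screen, hormone-deprived VM7Luc4E2 cells were seeded at 4,000 per well, dosed with compound and 0.1 nM estradiol final, and incubated 22 hr at 37C and 5% CO2; fluorogenic live-cell protease signal reported viability.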

[8] = qHTS assay to identify small molecule antagonists of the androgen receptor (AR) signaling pathway using the MDA cell line in the presence of 0.5 nM R1881 - cell viability counter screen (AID 1259242); settings: MDA-kb2 viability, CellTiter-Fluor protease fluorescence, 16 h; series mostly up to 92.4 µM; also: nearly all actives have a fitted effect of over 45% in size
In short: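 Fluorescence from CellTiter-Fluor, which reports protease activity of live cells, was read 30 min after reagent addition to MDA-kb2 cells that had been incubated 16 hr with compound and 0.5 nM R1881.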

[9] = target: Androgen receptor (Homo sapiens) (UniProt P10275); test: qHTS assay to identify small molecule antagonists of the androgen receptor (AR) signaling pathway using the MDA cell line in the presence of 0.5 nM R1881 (AID 1259243); settings: MDA-kb2 MMTV-luciferase, R1881 0.5 nM, 16 h; series mostly up to 92.4 µM; also: nearly all actives have a fitted effect of over 50% in size
In short: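 Inhibition of R1881 (0.5 nM final) induced reporter signal was measured in human MDA-kb2 cells; note the MMTV promoter also responds to GR. Exposure lasted 16 hr at 37C.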

[10] = qHTS assay to identify small molecule phospholipidosis (PLD) inducers (AID 1259344; active = well fitted curve in the direction sought with a large enough effect; an effect the other way counts as inactive or inconclusive); settings: HepG2 phospholipidosis, LipidTOX Red imaging, 24 h; series mostly up to 38.3 µM
In short: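 HepG2 cells, 900/well, treated with compound plus LipidTOX Red for 24 h at 37 C; amiodarone positive and DMSO negative controls. Fixed with paraformaldehyde/Hoechst, then high-content imaging scored LipidTOX pit count and integrated intensity per well and per cell.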

[11] = qHTS assay to identify small molecule HDAC inhibitors (AID 1259364); settings: HCT-116 HDAC-Glo I/II luminescence, 2 h; series mostly up to 92.4 µM; also: nearly all actives have a fitted effect of over 45% in size; also: potency is read from the fitted curve at half-maximal effect; as to activity change, negative = inhibition: top concentration of the series differs between compounds
In short: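 Endogenous HDAC class I/II activity was measured in wild-type HCT-116 cells by HDAC-Glo luminescence after 2 h compound treatment.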

[12] = qHTS assay to identify small molecule HDAC inhibitors - cell viability counter screen (AID 1259365); settings: HCT-116 viability, CellTiter-Glo ATP luminescence, 2 h; series mostly up to 92.4 µM; also: nearly all actives have a fitted effect of over 50% in size
In short: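 Measured quantity is CellTiter-Glo luminescence from wild-type HCT-116 cells after compound incubation of 2hr at 37C, 5% CO2; reagent developed 30min at room temperature.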

[13] = qHTS assay to identify small molecule agonists of the sonic hedgehog signaling (Shh) pathway - cell viability counter screen (AID 1259366); settings: NIH/3T3 Gli1-Luc viability, CellTiter-Fluor, 24 h; series mostly up to 92.4 µM; also: nearly all actives have a fitted effect of over 50% in size
In short: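 In quantitative high-throughput format, 3T3 Gli1-Luc cells were exposed to compounds for 24hr and multiplexed for viability using CellTiter-Fluor, incubated 1hr at 37C before the fluorescence read.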

[14] = qHTS assay to identify small molecule antagonists of the sonic hedgehog signaling (Shh) pathway - cell viability counter screen (AID 1259367); settings: NIH/3T3 Gli1-Luc viability, CellTiter-Fluor, 24 h; series mostly up to 92.4 µM; also: nearly all actives have a fitted effect of over 55% in size
In short: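 NIH/3T3-derived Gli1-Luc reporter cells, 2,000/well, plated 4 hr before compound addition, then stimulated with conditioned medium for 24 hr at 37C. Viability measured in the same wells by CellTiter-Fluor fluorescence, reagent added at 23 hr for 1 hr.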

[15] = A CellTox Green Cytotoxicity Assay to monitor cytotoxicity in HEK293 cells - 32 hour (AID 1224881); settings: CellTox Green fluorescence; series mostly up to 76.8 µM; also: nearly all actives have a fitted effect of over 40% in size
In short: (§4)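 Each value comes from one timepoint of a single continuous run in which HEK293 cells with CellTox Green were exposed to compound for up to 40 h at 37 C, dye fluorescence rising with cell death.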

[16] = qHTS RealTime-Glo MT Cell Viability Assay in HEK293 cells - 8 hour (AID 1224887); settings: RealTime-Glo luminescence; series mostly up to 76.8 µM
In short: as §1

[17] = A CellTox Green Cytotoxicity Assay to monitor cytotoxicity in HEK293 cells - 16 hour (AID 1224888); settings: CellTox Green fluorescence, active compounds read high; series mostly up to 76.8 µM; also: nearly all actives have a fitted effect of over 35% in size
In short: as §4

[18] = qHTS RealTime-Glo MT Cell Viability Assay in HepG2 cells - 0 hour (AID 1224889); settings: RealTime-Glo luminescence; series mostly up to 76.8 µM; also: nearly all actives have a fitted effect of over 50% in size
In short: as §3

[19] = A CellTox Green Cytotoxicity Assay to monitor cytotoxicity in HEK293 cells - 8 hour (AID 1224884); settings: CellTox Green fluorescence; series mostly up to 76.8 µM; also: nearly all actives have a fitted effect of over 35% in size
In short: as §4

[20] = target: Estrogen receptor (Homo sapiens) (UniProt P03372); test: qHTS assay to identify small molecule antagonists of the estrogen receptor alpha (ER-alpha) signaling pathway using the BG1 cell line in the presence of 0.1 nM 17-beta-estradiol (AID 1259244); settings: VM7Luc4E2 (BG1) ERE-luciferase, antagonist mode, 0.1 nM E2, 22 h; series mostly up to 92.4 µM; also: nearly all actives have a fitted effect of over 50% in size
In short: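 Quantitative high-throughput screen in VM7Luc4E2 cells: compound plus 0.1 nM E2 (final), 22 h, 37C, 5% CO2; ONE-Glo added, 30 min room temperature, luminescence measured.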
% is scaled to controls: 0 for no effect and ±100 for the full control effect.

Androgen receptor (Homo sapiens), sequence (P10275 whole entry, looked up): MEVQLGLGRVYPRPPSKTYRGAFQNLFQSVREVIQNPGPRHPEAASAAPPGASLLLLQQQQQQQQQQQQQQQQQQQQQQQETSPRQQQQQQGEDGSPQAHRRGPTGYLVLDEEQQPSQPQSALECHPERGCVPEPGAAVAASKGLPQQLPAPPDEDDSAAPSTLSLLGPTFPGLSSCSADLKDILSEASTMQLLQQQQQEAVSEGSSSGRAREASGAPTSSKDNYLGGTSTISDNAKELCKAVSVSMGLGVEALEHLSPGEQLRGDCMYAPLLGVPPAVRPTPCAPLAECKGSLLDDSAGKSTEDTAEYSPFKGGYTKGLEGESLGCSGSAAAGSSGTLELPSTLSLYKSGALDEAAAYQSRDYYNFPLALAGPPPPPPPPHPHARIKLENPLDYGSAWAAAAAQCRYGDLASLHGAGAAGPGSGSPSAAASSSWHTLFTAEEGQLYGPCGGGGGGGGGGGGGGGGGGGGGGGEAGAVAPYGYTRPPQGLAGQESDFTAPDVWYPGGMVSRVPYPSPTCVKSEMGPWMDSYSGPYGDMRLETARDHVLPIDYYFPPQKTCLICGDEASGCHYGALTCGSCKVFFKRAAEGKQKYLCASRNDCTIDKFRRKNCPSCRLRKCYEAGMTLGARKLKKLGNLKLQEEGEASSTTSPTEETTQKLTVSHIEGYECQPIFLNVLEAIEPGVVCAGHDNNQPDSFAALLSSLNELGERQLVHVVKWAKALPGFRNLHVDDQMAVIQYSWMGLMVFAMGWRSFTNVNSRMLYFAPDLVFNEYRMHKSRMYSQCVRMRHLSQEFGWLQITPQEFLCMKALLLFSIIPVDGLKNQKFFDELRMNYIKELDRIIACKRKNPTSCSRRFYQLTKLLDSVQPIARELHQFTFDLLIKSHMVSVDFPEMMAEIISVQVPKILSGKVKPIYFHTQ
Estrogen receptor (Homo sapiens), sequence (P03372 whole entry, looked up): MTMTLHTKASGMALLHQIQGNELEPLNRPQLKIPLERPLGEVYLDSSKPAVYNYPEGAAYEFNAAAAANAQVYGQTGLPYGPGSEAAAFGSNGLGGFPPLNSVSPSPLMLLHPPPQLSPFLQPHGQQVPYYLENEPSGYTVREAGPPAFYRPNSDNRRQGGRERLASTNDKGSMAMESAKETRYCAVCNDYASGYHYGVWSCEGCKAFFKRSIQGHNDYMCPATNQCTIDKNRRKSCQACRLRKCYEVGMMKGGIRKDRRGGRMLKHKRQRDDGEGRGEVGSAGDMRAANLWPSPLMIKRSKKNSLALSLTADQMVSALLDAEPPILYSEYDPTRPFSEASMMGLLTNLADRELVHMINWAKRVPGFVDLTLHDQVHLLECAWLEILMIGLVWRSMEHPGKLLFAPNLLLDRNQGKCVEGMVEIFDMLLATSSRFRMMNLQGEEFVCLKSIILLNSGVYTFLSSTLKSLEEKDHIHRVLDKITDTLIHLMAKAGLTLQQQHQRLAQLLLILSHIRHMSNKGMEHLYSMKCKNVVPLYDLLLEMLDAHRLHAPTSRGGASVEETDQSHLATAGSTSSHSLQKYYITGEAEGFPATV

CC(S)C(=O)NCC(=O)O (stereo unspecified)
inactive: Potency [1] | outcome [2] | Potency [3] | outcome [4] | Potency [5] | outcome [6] | Potency [7] | outcome [8] | Potency [9] | outcome [10] | Potency [11] | outcome [12] | Potency [13] | Potency [14]

OCCCCC(O)CO (stereo unspecified)
inactive: Potency [1] | Potency [15] | outcome [2] | Potency [3] | outcome [4] | Potency [5] | Potency [16] | outcome [17] | Potency [18] | Potency [7] | outcome [8] | Potency [11] | outcome [12] | Potency [13] | Potency [14]

CC(C)C(=O)OCCc1ccccc1
inactive: Potency [1] | outcome [2] | Potency [3] | Potency [19] | outcome [4] | Potency [5] | Potency [16] | outcome [17] | Potency [18] | outcome [6] | Potency [7] | Potency [20] | Potency [11] | outcome [12] | Potency [13] | Potency [14]

CCO[Si](CCCS)(OCC)OCC
inactive: Potency [1] | Potency [15] | outcome [2] | Potency [3] | outcome [4] | outcome [6] | Potency [7] | outcome [8] | Potency [11] | outcome [12] | Potency [13] | Potency [14]

CCOC(=O)c1ncn2c1CN(C)C(=O)c1cc(F)ccc1-2
inactive: Potency [1] | Potency [15] | outcome [2] | Potency [3] | outcome [4] | Potency [5] | outcome [17] | Potency [18] | outcome [6] | Potency [7] | outcome [8] | Potency [9] | Potency [20] | outcome [10] | Potency [11] | outcome [12] | Potency [13] | Potency [14]

O=C1c2cccc3c2[C@H](CCC3)CN1[C@@H]1CN2CCC1CC2
inactive: Potency [1] | Potency [15] | outcome [2] | Potency [3] | outcome [4] | Potency [16] | outcome [17] | Potency [7] | outcome [8] | Potency [20] | Potency [11] | outcome [12] | Potency [14]

Cc1ccc(C=O)cc1C
inactive: Potency [1] | Potency [15] | outcome [2] | Potency [3] | outcome [4] | Potency [5] | Potency [16] | outcome [17] | outcome [6] | Potency [7] | outcome [8] | Potency [20] | Potency [11] | outcome [12] | Potency [13] | Potency [14]

CC[C@H](C)C(=O)O[C@H]1C[C@H](O)C=C2C=C[C@H](C)[C@H](CC[C@@H](O)C[C@@H](O)CC(=O)O)[C@H]21
inactive: Potency [1] | Potency [15] | outcome [2] | Potency [3] | outcome [4] | Potency [5] | Potency [16] | outcome [17] | Potency [18] | Potency [20] | outcome [10] | Potency [11] | outcome [12] | Potency [13] | Potency [14]

N[C@@H](COP(=O)(O)O)C(=O)O
inactive: activity change, negative = cytotoxicity [1] 12.6% [at 15.8 µM] | cytotoxicity increase [15] -6.18% [at 15.8 µM] | cytotoxicity [2] 0.162% [at 15.8 µM] | cytotoxicity increase [3] -0.733% [at 15.8 µM] | activity change, negative = cytotoxic [4] 1.13% [at 15.8 µM] | activity change, negative = cytotoxicity [5] 1.75% [at 15.8 µM] | activity change, negative = cytotoxicity [16] 10.1% [at 15.8 µM] | activity change [17] -5.61% [at 15.8 µM] | activity change, negative = cytotoxicity [18] -1.1% [at 15.8 µM] | cytotoxicity increase [6] 3.11% [at 15.8 µM] | activity change, negative = cytotoxicity [7] 0.527% [at 19 µM] | viability change, negative = cytotoxic [8] 4.56% [at 19 µM] | activity change, negative = inhibition [11] -0.0158% [at 19 µM] | viability change, negative = cytotoxic [13] -4.16% [at 19 µM] | viability change, negative = cytotoxic [14] 5.61% [at 19 µM]

O=C(O)C(=O)Cc1ccccc1
inactive: Potency [1] | Potency [15] | outcome [2] | Potency [3] | outcome [4] | Potency [5] | outcome [17] | Potency [18] | outcome [6] | Potency [7] | outcome [8] | Potency [9] | Potency [20] | Potency [11] | Potency [13] | Potency [14]

CCCOC(=O)C(C)O (stereo unspecified)
inactive: Potency [1] | Potency [15] | outcome [2] | Potency [3] | outcome [4] | Potency [5] | outcome [17] | outcome [6] | Potency [7] | outcome [8] | Potency [9] | Potency [20] | Potency [11] | outcome [12] | Potency [13] | Potency [14]

COc1cc2c(cc1OC)C(=O)CC2
inactive: Potency [15] | outcome [2] | Potency [3] | Potency [19] | outcome [4] | Potency [5] | Potency [16] | outcome [17] | Potency [18] | outcome [6] | Potency [7] | outcome [8] | Potency [9] | Potency [11] | Potency [13] | Potency [14]

C[C@H](CCC(=O)O)[C@H]1CC[C@H]2[C@@H]3C(=O)C[C@@H]4CC(=O)CC[C@]4(C)[C@H]3CC(=O)[C@]12C
inactive: Potency [15] | outcome [2] | Potency [3] | Potency [19] | outcome [4] | Potency [5] | Potency [16] | outcome [17] | Potency [18] | outcome [6] | Potency [7] | outcome [8] | Potency [20] | outcome [10] | Potency [11] | Potency [13] | Potency [14]

CC(C)CCCCOC(=O)c1ccccc1C(=O)OCCCCC(C)C
inactive: Potency [1] | Potency [15] | outcome [2] | Potency [3] | outcome [4] | Potency [5] | Potency [16] | outcome [17] | Potency [18] | outcome [6] | Potency [7] | Potency [11] | outcome [12] | Potency [13] | Potency [14]

O=S(=O)(O)c1cc(O)c2ccc(Nc3ccccc3)cc2c1
inactive: Potency [1] | Potency [15] | outcome [2] | Potency [3] | outcome [4] | Potency [5] | outcome [17] | outcome [6] | Potency [7] | outcome [8] | Potency [20] | Potency [13] | Potency [14]
active: Potency [11] 24.3 µM

CC(C)(C)NC(N)=O
inactive: Potency [15] | outcome [2] | Potency [3] | Potency [19] | outcome [4] | Potency [5] | Potency [16] | outcome [17] | Potency [18] | outcome [6] | Potency [7] | outcome [8] | Potency [9] | Potency [20] | Potency [11] | outcome [12] | Potency [13] | Potency [14]
